The source made the active and inactive calls. Unless noted, the rule behind the calls is not given here.
Key:
[1] = anti-His antibody binders, primary screen, artefact control for SMM control protein annotation, biochemical, small-molecule microarray, 635 nm fluorescence (AID 1128); details: anti-His Alexa647 antibody binding, higher = more signal;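 note: score merges feature fluorescence with signal-to-noise for each printed compound spot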
[2] = system: Human papillomavirus type 1a E7 protein (residues 1-88); assay: HPV1a E7 small-molecule binders, primary screen, biochemical, small-molecule microarray, residues 1-88, 635 nm (AID 1129); details: small-molecule microarray binding, fluorescence 635 nm; higher = more signal
[3] = target: Focal adhesion kinase 1 (Homo sapiens) (UniProt Q05397); assay: small-molecule microarray binders of FAK, primary screen, biochemical, 635/667 nm fluorescence, BSA, DTT (AID 1130); details: PTK2 binding, 635 nm fluorescence, higher = more signal;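 note: composite of spot emission at 667 nm and signal to noise over triplicate slides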
Sequence of Focal adhesion kinase 1 (Homo sapiens) (Q05397 whole entry, looked up): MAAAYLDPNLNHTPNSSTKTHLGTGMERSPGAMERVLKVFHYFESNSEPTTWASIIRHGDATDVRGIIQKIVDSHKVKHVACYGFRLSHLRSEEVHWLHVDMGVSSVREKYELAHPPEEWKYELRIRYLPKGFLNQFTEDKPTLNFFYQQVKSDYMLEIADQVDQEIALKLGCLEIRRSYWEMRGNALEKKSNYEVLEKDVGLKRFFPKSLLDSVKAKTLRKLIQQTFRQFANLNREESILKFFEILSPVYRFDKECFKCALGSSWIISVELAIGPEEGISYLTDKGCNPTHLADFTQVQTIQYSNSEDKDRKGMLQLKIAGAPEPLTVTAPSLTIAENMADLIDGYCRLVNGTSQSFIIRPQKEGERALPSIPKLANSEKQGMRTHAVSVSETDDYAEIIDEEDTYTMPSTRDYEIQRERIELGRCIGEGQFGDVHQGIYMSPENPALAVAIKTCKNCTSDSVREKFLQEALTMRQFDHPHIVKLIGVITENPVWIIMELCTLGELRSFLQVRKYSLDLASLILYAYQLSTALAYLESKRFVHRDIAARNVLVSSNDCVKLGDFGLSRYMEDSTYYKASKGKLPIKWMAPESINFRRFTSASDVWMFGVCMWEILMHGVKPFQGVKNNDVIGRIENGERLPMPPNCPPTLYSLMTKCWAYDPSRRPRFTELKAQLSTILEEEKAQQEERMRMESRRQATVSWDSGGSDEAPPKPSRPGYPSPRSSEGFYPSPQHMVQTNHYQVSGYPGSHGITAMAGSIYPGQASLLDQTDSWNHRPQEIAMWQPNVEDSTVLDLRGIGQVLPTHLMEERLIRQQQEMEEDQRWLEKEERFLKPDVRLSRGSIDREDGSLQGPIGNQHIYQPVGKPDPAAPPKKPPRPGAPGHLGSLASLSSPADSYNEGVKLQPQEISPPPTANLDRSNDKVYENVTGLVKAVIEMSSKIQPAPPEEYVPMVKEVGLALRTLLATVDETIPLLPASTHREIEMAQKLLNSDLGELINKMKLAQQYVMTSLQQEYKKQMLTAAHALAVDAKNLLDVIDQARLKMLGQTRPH

[4] = system: Fibrinogen (Alexa647-labelled); assay: fibrinogen binders on compound microarrays, profiling panel, artefact control for SMM control-protein annotation, biochemical, small-molecule microarray, 635/667 nm fluorescence (AID 1131); details: fibrinogen-A647 binding fluorescence, higher = more signal;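 note: z-score merges 667 nm fluorescence with per-spot signal-to-noise over triplicate slides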
[5] = target: Follistatin (Homo sapiens) (UniProt P19883); assay: follistatin binders on small-molecule microarrays, primary screen, biochemical, small-molecule microarray, 635/667 nm fluorescence (AID 1132); details: FST binding, 635 nm fluorescence, higher = more signal
Sequence of Follistatin (Homo sapiens) (P19883 whole entry, looked up): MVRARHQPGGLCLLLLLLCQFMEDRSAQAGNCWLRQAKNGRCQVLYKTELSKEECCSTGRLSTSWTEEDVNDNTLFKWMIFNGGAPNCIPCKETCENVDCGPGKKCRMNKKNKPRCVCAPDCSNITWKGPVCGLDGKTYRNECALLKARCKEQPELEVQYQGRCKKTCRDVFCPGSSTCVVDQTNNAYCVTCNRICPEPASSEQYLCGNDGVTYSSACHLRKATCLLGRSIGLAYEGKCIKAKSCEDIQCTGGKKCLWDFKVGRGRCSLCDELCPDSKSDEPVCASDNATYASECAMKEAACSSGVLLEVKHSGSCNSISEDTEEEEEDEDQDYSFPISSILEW

[6] = target: Fibroblast growth factor 2 (Homo sapiens) (UniProt P09038); assay: FGF2 binders on small-molecule microarrays, primary screen, biochemical, small-molecule microarray, 635/667 nm fluorescence (AID 1133); details: small-molecule microarray binding, FGF2, fluorescence 635/667; higher = more signal
Sequence of Fibroblast growth factor 2 (Homo sapiens) (P09038 whole entry, looked up): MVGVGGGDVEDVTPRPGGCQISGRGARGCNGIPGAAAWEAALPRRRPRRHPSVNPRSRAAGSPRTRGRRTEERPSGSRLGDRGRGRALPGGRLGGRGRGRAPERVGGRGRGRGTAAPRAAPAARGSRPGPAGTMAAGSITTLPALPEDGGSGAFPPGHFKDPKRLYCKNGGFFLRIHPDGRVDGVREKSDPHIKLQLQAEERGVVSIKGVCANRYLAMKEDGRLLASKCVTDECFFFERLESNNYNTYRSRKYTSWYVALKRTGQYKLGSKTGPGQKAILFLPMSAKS

[7] = mitochondrial membrane potential change in A549 cells, profiling panel, cell-based, JC-1 fluorescence, basal, 24 h, 100 nL (AID 1138); details: higher = more signal;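 note: A549 lung adenocarcinoma cells under basal conditions with no added stimulus; test concentration not given here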
[8] = system: Lefty1; assay: Lefty1 binders on small-molecule microarrays, primary screen, biochemical, small-molecule microarray, 635/667 nm fluorescence (AID 1139); details: small-molecule microarray binding, fluorescence 635/667; higher = more signal
[9] = system: wheat germ agglutinin (Triticum aestivum), Alexa647-labelled; assay: wheat germ agglutinin binders on compound microarrays, profiling panel, artefact control for SMM control-protein annotation, biochemical, small-molecule microarray, 635/667 nm fluorescence (AID 1140); details: WGA-A647 binding, 635 nm fluorescence, higher = more signal;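 note: score merges 667 nm feature emission with signal to noise over triplicate slides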
[10] = target: Luciferin 4-monooxygenase (Photinus pyralis) (UniProt P08659); assay: firefly luciferase enzyme inhibitors, primary screen, biochemical, luminescence, purified enzyme, 2006 set (AID 1141); details: SteadyGlo luminescence, 30 min, higher = more signal, called active from +8 up or from −8 down;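 note: cell-free assay with purified firefly luciferase at 100 ng per well in PBS; test concentration not given here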
Sequence of Luciferin 4-monooxygenase (Photinus pyralis) (P08659 whole entry, looked up): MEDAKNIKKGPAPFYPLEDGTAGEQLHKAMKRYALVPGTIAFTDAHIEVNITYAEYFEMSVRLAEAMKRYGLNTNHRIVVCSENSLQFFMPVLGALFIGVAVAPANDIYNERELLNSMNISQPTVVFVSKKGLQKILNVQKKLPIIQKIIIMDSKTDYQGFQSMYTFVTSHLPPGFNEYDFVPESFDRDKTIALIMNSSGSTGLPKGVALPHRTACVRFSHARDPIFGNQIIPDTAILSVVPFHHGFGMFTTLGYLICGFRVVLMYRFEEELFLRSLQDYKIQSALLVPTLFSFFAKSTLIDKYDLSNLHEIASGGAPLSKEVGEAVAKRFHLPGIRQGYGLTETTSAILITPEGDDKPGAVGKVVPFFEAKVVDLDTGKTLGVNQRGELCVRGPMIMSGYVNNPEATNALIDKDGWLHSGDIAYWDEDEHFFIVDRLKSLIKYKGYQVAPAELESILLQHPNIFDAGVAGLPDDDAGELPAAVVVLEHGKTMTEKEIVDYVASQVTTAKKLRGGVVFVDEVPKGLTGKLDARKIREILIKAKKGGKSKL

[11] = system: Wnt5a (protein binding on small-molecule microarray); assay: Wnt5a binders on small-molecule microarray, primary screen, biophysical, 635/667 nm fluorescence (AID 1142); details: 635 nm fluorescence, higher = more signal;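 note: fluorescence read at 667 nm with signal to noise per printed feature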
[12] = cell viability in Huh7 cells, primary screen, cytotoxicity control for HCV replication inhibitor project, CellTiter-Glo luminescence, basal, 48 h (AID 1143); details: Huh7 HCV replicon, higher = more signal, called active from +8 up or from −8 down;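 note: Huh7 hepatoma cells carrying a hepatitis C replication reporter with no stimulus; test concentration not given here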
[13] = P. aeruginosa biofilm formation inhibitors, primary screen, PAO1 strain, BacTiter-Glo luminescence, LB-PBS (AID 1144); details: 12 h, higher = more signal
[14] = CREB reporter modulators without forskolin, primary screen, cell-based, PC12, CRE-LacZ reporter, unstimulated (AID 1145); details: no forskolin, luminescence, 4.5 h, higher = more signal, called active from +8 up or from −8 down
[15] = CREB reporter modulators under forskolin, primary screen, cell-based, PC12, CRE-LacZ reporter, forskolin-stimulated (AID 1146); details: luminescence, 4.5 h, higher = more signal, called active from +8 up or from −8 down;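 note: PC12 cells with 6xCRE LacZ reporter stimulated by forskolin 10 µM; beta-galactosidase reporter signal reflecting CREB driven transcription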
[16] = target: Streptavidin (Streptomyces avidinii) (UniProt P22629); assay: streptavidin binders on small-molecule microarray, primary screen, artefact control for SMM compound annotation, biophysical, 635/667 nm fluorescence (AID 1147); details: streptavidin binding, higher = more signal;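 note: signal reflects streptavidin binding to arrayed compounds as a control protein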
Sequence of Streptavidin (Streptomyces avidinii) (P22629 whole entry, looked up): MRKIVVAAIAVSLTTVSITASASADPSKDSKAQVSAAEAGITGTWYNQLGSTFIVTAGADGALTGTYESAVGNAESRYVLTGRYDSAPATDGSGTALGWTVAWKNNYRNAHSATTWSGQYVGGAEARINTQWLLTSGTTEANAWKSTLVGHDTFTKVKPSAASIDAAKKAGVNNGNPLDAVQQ

[17] = small-molecule binders of probe aInhba, primary screen, biochemical, small-molecule microarray, 635/667 nm fluorescence (AID 1148); details: higher = more signal;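 note: score merges 667nm spot fluorescence with signal-to-noise for antibody binding to printed compounds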
[18] = target: Torsin-1A (Homo sapiens) (UniProt O14656); assay: torsin A binders from cell lysate, primary screen, small-molecule microarray, wild-type, 635/667 nm (AID 1149); details: COS7 hTOR1A-WT lysate, 635 nm fluorescence, higher = more signal
Sequence of Torsin-1A (Homo sapiens) (O14656 whole entry, looked up): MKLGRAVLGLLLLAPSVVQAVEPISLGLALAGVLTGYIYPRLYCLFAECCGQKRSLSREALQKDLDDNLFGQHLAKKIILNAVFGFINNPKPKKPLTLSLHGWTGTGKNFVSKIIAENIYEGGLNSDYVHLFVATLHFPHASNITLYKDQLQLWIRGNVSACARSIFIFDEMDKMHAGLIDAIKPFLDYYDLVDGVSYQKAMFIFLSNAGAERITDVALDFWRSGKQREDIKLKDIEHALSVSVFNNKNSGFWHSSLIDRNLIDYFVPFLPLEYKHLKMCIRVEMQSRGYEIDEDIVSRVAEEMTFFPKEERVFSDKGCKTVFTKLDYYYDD

[19] = target: Torsin-1A (Homo sapiens) (UniProt O14656); assay: small-molecule binders of mutant TOR1A in lysate, primary screen, cell lysate, small-molecule microarray, COS7 lysate, 635/667 nm fluorescence (AID 1150); details: COS7 hTOR1A mutant lysate, 635 nm fluorescence, higher = more signal;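 note: score pools 667 nm emission and signal to noise measuring lysate protein binding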
[20] = system: Sonic hedgehog protein (Shh); assay: small-molecule binders of Shh protein, primary screen, biochemical, small-molecule microarray, 635/667 nm fluorescence (AID 1151); details: small-molecule microarray binding, 635 nm fluorescence; higher = more signal;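 note: Shh protein binding to compounds spotted on small-molecule microarray slides; score combines spot fluorescence intensity with signal-to-noise across triplicate slides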

| SMILES | composite z-score [1] | composite z-score [2] | composite z-score [3] | composite z-score [4] | composite z-score [5] | composite z-score [6] | z-score [7] | composite z-score [8] | composite z-score [9] | z-score [10] | composite z-score [11] | z-score [12] | z-score [13] | z-score [14] | z-score [15] | composite z-score [16] | composite z-score [17] | composite z-score [18] | composite z-score [19] | composite z-score [20] |
| --- | --- | --- | --- | --- | --- | --- | --- | --- | --- | --- | --- | --- | --- | --- | --- | --- | --- | --- | --- | --- |
| C=C(/C(=C/C[C@@H](OC(=O)c1ccncc1)c1ccccc1OCCO)c1cnc2ccccc2c1)C(C)C | 1.18 | 0.896 | 0.204 | 0.963 | 1.45 | 1.87 | 0.494 | 1.65 | 0.869 | -1.08 (inactive) | 0.816 | -8.34 (active) | 0.556 (inactive) | 15.6 (active) | -0.0321 (inactive) | 1.67 | 0.421 | 0.799 | -0.0593 | 2.22 |
| [N-]=[N+]=Nc1ccccc1C[C@]1(C(=O)NCCN2CCOCC2)N=C(c2ccc(OCCCO)cc2)O[C@H]1c1ccccc1N=[N+]=[N-] | 1.55 | 1.24 | -0.0277 | 0.94 | 1.39 | 1.65 | 2.42 | 0.499 | 0.687 | -5.36 (inactive) | 0.682 | -3.68 (inactive) | -0.933 (inactive) | 0.573 (inactive) | -1.29 (inactive) | 0.678 | 0.726 | 0.818 | 0.954 | 0.926 |
| CC(C)C(CO)N1C(=O)[C@@H]2[C@H]3C(=O)OCC=C[C@H]3OC23C=CCN(Cn2nnc4ccccc42)C(=O)[C@@H]13 (stereo not given in full) | 0.36 | -0.938 | 0.118 | -0.424 | -0.802 | -1.05 | -0.58 | -1.72 | -0.203 | 0.152 (inactive) | -0.257 | 0.44 (inactive) | 0.0585 (inactive) | -0.492 (inactive) | -0.0021 (inactive) | -1.05 | -0.231 | -0.957 | -2.27 | -1 |
| COc1cccc(C[C@H]2C[C@@H](CO[Si](C(C)C)(C(C)C)C(C)C)N3C(=O)[C@]4(C(C)=O)O[C@]23[C@H]2C(=O)N(C)C(=O)[C@H]24)c1 | 0.786 | 1.04 | 0.353 | 0.674 | 0.9 | 0.865 | 1.51 | 1.19 | 0.425 | 0.216 (inactive) | 0.205 | -4.4 (inactive) | 0.0793 (inactive) | 1.62 (inactive) | 0.325 (inactive) | 0.636 | -0.008 | 0.0282 | 0.611 | 1.09 |
| COC(=O)[C@]1(Cc2ccccc2N=[N+]=[N-])N=C(c2ccc(OCCCO)cc2)O[C@@H]1c1ccccc1 | 0.334 | 1.09 | -0.141 | 0.215 | 0.313 | -0.101 | 1.02 | -0.489 | 0.244 | -2.2 (inactive) | 0.0416 | -5.29 (inactive) | -0.566 (inactive) | 2.59 (inactive) | 15.8 (active) | -0.189 | 0.125 | -0.53 | -0.23 | -0.148 |

From PubChem BioAssay
